# Luc counter – counter-screen: inhibitors of Kinase-Glo firefly luciferase | Kinase-Glo luciferase, ATP luminescence, 8 min | Potency, µM (titrated, usually from 38.3 µM), for inactives: at the highest dose activity change, negative = inhibition, hits mostly inhibitors | 0.28% of 200,000 active; active means well fitted curve in the direction sought with a large enough effect; inconclusive means small, poorly fitted or top-dose-only effect, or another doubt; inactive means no such curve, though single readings can be large; an effect the other way counts as inactive or inconclusive; further: nearly all actives have a fitted effect of over 60% in size
#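 Luminescence was the read-out, taken after 8-minute incubation at ambient temperature. Luciferase turned over luciferin with 10 uM ATP in imidazole pH 7.2 buffer containing KCl, MgCl2, Tween 20 and BSA.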
# HPGD inh – HPGD (human) dehydrogenase inhibition; P15428; purified HPGD, NADH fluorescence kinetic, PGE2 substrate; Potency, µM, for inactives: at the top dose activity change, negative = inhibition, most hits filed as inhibitors; 4.3% of 150,000 active; AID 894
#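 NADH formation kinetics: reaction with 30 uM PGE2 and 1 mM NAD+ (final), 20 nM enzyme, Tris-HCl pH 8 with Tween 20, after 15 min compound preincubation at room temperature. Fluorescence change, last versus first of five reads.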
# IMPase Li cell – cell-permeable IMPase inhibitors with lithium potentiation; CHO-M1 cells, IP1 TR-FRET (IP-One), carbachol + lithium; Potency, µM (titrated, usually from 59.4 µM), for the others: at the highest dose activity, negative = IMPase inhibition, actives largely listed as inhibitors; 0.35% of 210,000 active; active means well fitted curve in the direction sought with a large enough effect; inconclusive means small, poorly fitted or top-dose-only effect, or another doubt; inactive means no such curve, though single readings can be large; an effect the other way counts as inactive or inconclusive;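 further: IP1 builds up when IMPase is blocked and the TR-FRET signal falls; plate controls were basal vehicle for no effect and high inhibitor control for full effect; nearly all actives have a fitted effect of over 50% in size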
#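 CHO cells stably expressing M1 receptor (2000/well, cultured 16–30 h) treated 30 min at 37C with compound plus low lithium. Cytosolic IP1 by TR-FRET (665/620 ratio and 620 channel) after 10 min lysis; AC50 by Hill fit.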
# ALDH1A1 inh – inhibitors of human aldehyde dehydrogenase 1A1; 7.3% of 220,000 active; AID 1030; P00352; Purified ALDH1A1, NADH fluorescence, propionaldehyde substrate; Potency, µM (titrated, usually from 75.3 µM), inactives show at the highest dose activity, negative = inhibition, hits mostly inhibitors;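 further: plate controls were no enzyme wells and a reference inhibitor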
# Target sequence (P00352 whole entry, looked up): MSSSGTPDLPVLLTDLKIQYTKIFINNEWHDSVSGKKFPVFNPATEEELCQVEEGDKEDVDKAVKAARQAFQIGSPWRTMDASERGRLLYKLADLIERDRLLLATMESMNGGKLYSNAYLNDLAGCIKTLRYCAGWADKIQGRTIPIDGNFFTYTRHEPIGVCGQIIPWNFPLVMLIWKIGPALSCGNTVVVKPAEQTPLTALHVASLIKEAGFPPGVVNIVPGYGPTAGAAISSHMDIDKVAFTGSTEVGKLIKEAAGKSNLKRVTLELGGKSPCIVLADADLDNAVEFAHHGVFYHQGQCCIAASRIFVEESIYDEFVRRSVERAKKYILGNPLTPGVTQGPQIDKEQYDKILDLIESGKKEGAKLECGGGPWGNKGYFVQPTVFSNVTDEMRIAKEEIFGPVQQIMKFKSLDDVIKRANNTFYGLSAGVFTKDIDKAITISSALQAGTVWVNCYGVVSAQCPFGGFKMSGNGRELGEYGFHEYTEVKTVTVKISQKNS
# LMNA splice mod – modulators of lamin A splicing; HeLa LMNA splicing GFP/RFP minigene ratio, 48 h; Potency, µM (highest dose often 46.1 µM), inactives show at the top dose ratio change, negative = inhibition, usual class: inhibitors; 0.01% of 200,000 active; active means well fitted inhibition curve with a large enough effect in the signal ratio, with a control signal flat, not every such curve was filed as active; inconclusive means small, poorly fitted or top-dose-only effect, or effect the other way, or a change in a side signal; the % refers to the signal ratio
#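 S3 HeLa cells stably expressing lamin A-EGFP splicing minigene plus DsRed2, 600 cells/well, 48 h compound exposure at 37C. Laser-scanning cytometry; analysed as GFP (500-530 nm)/RFP (575-640 nm) total intensity ratio; 0.5% DMSO vehicle.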
# The depositor's hits bear a star; u = inconclusive; x = no result shown; [ ] = dose if it differs, or a comment. The list is not random: actives were taken first. Their share in the collection is about 9%. Unless noted, the call rests on the fitted dose curve; in most records, active means well fitted inhibition curve with a large enough effect (not every such curve was filed as active); inconclusive means small, poorly fitted or top-dose-only effect, or another doubt; inactive means no such curve, though single readings can be large or run the other way. Unless noted, on the % scale 0 is the no-effect control and ±100 the full control effect; potency means the concentration at half of the fitted maximal effect.
SMILES,Luc counter,HPGD inh,IMPase Li cell,ALDH1A1 inh,LMNA splice mod
CCc1ccc(CC2S/C(=C(\C#N)C(C)=O)NC2=O)cc1 (stereo not drawn),1%,u,5%[38.3 µM],-15%,u
O=C(CCN1C(=O)C2CCCCC2C1=O)Nc1ccc(F)c(F)c1F (stereo not drawn),-3%,x,3%,10µM*,x
N#C/C(=C/c1ccc(N2CCCCCC2)o1)c1ccc(Cl)cc1,-3%,u,20%[38.3 µM],7.9µM*,u
C[C@H](NC(=O)c1nc[nH]c1C(=O)NC(c1ccccc1)c1ccccc1)C(=O)OC(C)(C)C,x,x,24%,2µM*,x
C=CCOCC1CN2C(CCC(C)C2c2ccc(Br)cc2)C(=O)O1 (stereo not drawn),x,x,x,4%[13.5 µM],x
COC(=O)CSc1nnc(-c2ccc(NS(=O)(=O)c3ccccc3)cc2)o1,12%,18µM*,-2%[38.3 µM],2%,1%
O=[N+]([O-])c1ccc(C[n+]2ccc(Cc3ccccc3)cc2)cc1,4%,x,13%,25µM*,x
Cc1ccc2cccc(NC(=S)NC(=O)c3ccnn3C)c2n1,1%,-2%,6%,10µM*,-8%
CCN(CC)S(=O)(=O)c1ccc(-n2cnnn2)c(C)c1,1%,-5%,-5%[38.3 µM],u,0%
COc1ccc(N2CC(C(=O)NC3=NCCS3)CC2=O)cc1 (stereo not drawn),2%,x,2%,-4%,20%[46 µM]
COc1ccccc1OCC(=O)Nc1cccc(-c2nnc(-c3ccco3)o2)c1,-3%,x,12%,u,u
O=C1C(c2cc(=O)c3ccccc3[nH]2)=C(O)c2ccccc21,-19%,14µM*,-6%,-7%,u
O=C(CN1C(=O)CCc2cc(S(=O)(=O)N3CCOCC3)ccc21)NCc1ccc(Cl)cc1,x,x,x,x,7%[46 µM]
Cc1ccc(S(=O)(=O)Cn2nnnc2C(C(C)C)N2CCSCC2)cc1 (stereo not drawn),-1%,-12%,-19%[38.3 µM],-4%,10%
NC(=O)/N=N/C(N)=O,x,10µM*,-7%,0.45µM*,x
CC1Cc2ccccc2N1CC(=O)NC(c1ccccc1)c1ccccc1 (stereo not drawn),3%,-8%,15%,u,-9%
O=C(CCn1c(=O)[nH]c2ccsc2c1=O)Nc1ccc(F)c(F)c1,5%,u,10µM*,-8%,-2%
O=[N+]([O-])c1cccc(-c2ccc(/C=N/n3c(-c4ccccc4)n[nH]c3=S)o2)c1,1%,u,-8%,0%,-4%
CN1c2ccsc2C(O)=C(C(=S)Nc2ccc(F)c(Cl)c2)S1(=O)=O,3%,u,32%[38.3 µM],9.5µM*,u
O=C(CSc1nc2cc(Cl)ccc2c(=O)n1Cc1ccco1)Nc1ccc(S(=O)(=O)N2CCOCC2)cc1,3%,-9%,4%,7.9µM*,7%
O=C(CSc1nnc(-c2ccc(S(=O)(=O)N3CCOCC3)cc2)o1)c1ccccc1F,-3%,-11%,-29%[38.3 µM],u,2%
CCCS(=O)(=O)c1nc(S(=O)(=O)c2ccc(C)cc2)c(NCc2ccccn2)s1,x,x,2%,14µM*,x
Cc1ccc(C)c(NC(=O)CSc2ccc(-c3ccco3)nn2)c1,2%,-21%,-22%,3.2µM*,-2%
COc1ccc(C(=O)NCc2nnc(SCC(=O)Nc3ccccc3OC)n2C)cc1,0%,x,2%,-1%,u
COc1ccc(CCNC(=O)CSc2nnnn2-c2ccc(OC)c(OC)c2)cc1OC,3%,x,-1%,1%,x
SMILES,Luc counter,HPGD inh,IMPase Li cell,ALDH1A1 inh,LMNA splice mod
Cc1cccc2cc(CN(Cc3nnnn3C3CCCCC3)C3CCCC3)c3nnnn3c12,4%,-2%,5%,3.2µM*,-6%
CCOc1ccc(OCC)c(Nc2cc(C)nc3ncnn23)c1,2%,4.5µM*,25%[38.3 µM],1%,-20%
COC(=O)c1ccc(CSc2nnc(NCc3ccccc3)s2)o1,3%,14µM*,-3%[38.3 µM],-14%,1%
CCCCC(=O)N(Cc1nc2sc(C)c(C)c2c(=O)[nH]1)C1CCCC1,-1%,x,8%,u,x
COc1ccc(-c2[nH]ncc2CN2CCC(OCc3cccnc3)CC2)c(F)c1,0%,x,8%,2%,-4%[46 µM]
COc1ccc(NC(=S)NNc2ccc([N+](=O)[O-])cc2S(=O)(=O)Nc2ccc(C)cc2C)cc1,-14%,14µM*,3%,4µM*,u
COc1ccc(-n2nc(C(=O)NCC(=O)NCC3CCCO3)c3ccccc3c2=O)c(OC)c1 (stereo not drawn),x,x,x,13µM*,2%
CCOc1cccc(-c2nnc3sc(C4CCCCC4)nn23)c1,-7%,32µM*,2%[38.3 µM],25µM*,u
Nc1nnc(SCC(=O)Nc2sc3c(c2C(=O)c2ccccc2)CCCC3)s1,0%,-20%,14%,13µM*,u
Cc1c(NC(=O)/C(C#N)=C/c2ccccc2)c(=O)n(-c2ccccc2)n1C,6%,x,14%,-12%,x
O=C1/C(=C\c2ccc(-c3ccccc3Cl)o2)SC(=S)N1CC1CCCO1 (stereo not drawn),0%,-19%,5%[38.3 µM],1.4µM*,-7%
CCc1nc(SCc2ccccn2)[nH]c(=O)c1C,2%,x,5%,-3%,u
Nc1ccc2cc3ccccc3cc2c1,x,2%,-16%,2µM*,x
COc1cc2ccccc2cc1C(=O)N1CCN(c2nc3c(F)cccc3s2)CC1,x,x,x,x,6%[46 µM]
CCOC(=O)c1noc(C)c1C(=O)Nc1nc(C)cc(C)n1,1%,x,6%,20µM*,x
COc1ccc(-n2nnc3c(=O)n(Cc4cccc(C)c4)cnc32)cc1,0%,16µM*,12%[38.3 µM],-15%,13%
Cn1c(N2C(=O)CC(Cc3ccccc3)C2=O)nc2ccccc21 (stereo not drawn),6%,1%,6%,5%,-3%
O=C(NCCC1=CCCCC1)C(=O)NCC1OCCCN1S(=O)(=O)c1ccc(F)cc1 (stereo not drawn),3%,x,2%,22µM*,16%[46 µM]
O=C(Nc1cccc(S(=O)(=O)Nc2ccccc2F)c1)c1ccc2ccccc2n1,0%,x,16%,3.2µM*,-9%[46 µM]
CC(C)(C)c1nc(NCCN2CCOCC2)c2nnn(Cc3ccccc3Cl)c2n1,-2%,-19%,33%[38.3 µM],u,u
CCn1c(=O)cc(OCC(=O)NCc2ccc(C)o2)c2ccccc21,1%,u,8%[38.3 µM],22µM*,-12%
CC1(C)CC(=O)c2cn3nc(C(F)(F)F)nc3nc2C1,-8%,-15%,22%[38.3 µM],u,10%
COc1ccc(-c2nn(-c3ccccc3)cc2/C=C/C(=O)N2CCN(c3ccccn3)CC2)cc1,1%,x,9%,u,x
CCOc1ccc(Nc2ncnc3c2cnn3Cc2ccccc2)cc1,-1%,u,7%[38.3 µM],11µM*,11%
O=C(Nc1ccc(OCc2ccccc2)cc1)c1ccccc1,-10%,x,-5%,7%,-4%[46 µM]
CCOc1ccc(NCC(=O)c2ccc(C)cc2)cc1,-2%,x,3%,3.2µM*,2%[46 µM]
COc1ccc(CNC(=O)c2ccc(Br)o2)cc1,2%[39.9 µM],25µM*,-4%,25µM*,1%
